Screens as filed in PubChem.
A selection: hits, their analogues and other compounds. The true share with any hit is near 2.9%.
EPAC1 ag val – human EPAC1 agonism, validation; EPAC1 Rap1b BODIPY-GDP exchange, fluorescence; Potency, µM, actives largely listed as activators; 16,000 compounds, 1% hits; AID 1645883; also: nearly all actives have a fitted effect of over 70% in size
EPAC2 antag – human EPAC2 antagonism, validation; 16,000 compounds, 1.7% hits; Potency, µM (doses to about 112 µM), most hits filed as inhibitors; EPAC2 Rap1B BODIPY-GDP exchange, fluorescence; also: nearly all actives have a fitted effect of over 40% in size
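Normalized against a 6.5 mM cAMP agonist control, compounds were tested on 100 nM EPAC2 exchanging Rap1B-bound BODIPY-GDP (250 nM) for 50 uM GDP. Fluorescence drop (ex 480, em 540 nm) was tracked at room temperature over 30 min at 5-min intervals.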
Numbers stand for hits; 0 = inactive; ? = inconclusive; ! = not active in a repeat. Calls follow the shape of the dose curve; as a rule, active = well fitted curve in the direction sought with a large enough effect; inconclusive = small, poorly fitted or top-dose-only effect, or another doubt; inactive = no such curve, though single readings can be large; an effect the other way counts as inactive or inconclusive.

SMILES	EPAC1 ag val	EPAC2 antag
Cc1cccc(C)c1Nc1ncccc1C(=O)O	0	0
Cc1nc2sccn2c1CN1CCOc2ccc(CN3C[C@@H](C)O[C@@H](C)C3)cc2C1	0	0
CN1CC(O)C2=CC(=O)C(=O)C=C21 (centres undefined)	0	79.4µM
COc1cccc(Cn2c(=O)c(-c3ccccc3)nc3cnc(N4CCN(C)CC4)nc32)c1	0	0
CN(C)c1ccc(C(=C2C=CC(=[N+](C)C)C=C2)c2ccccc2)cc1	0	0
COc1cccc(Nc2ncc3nc(-c4cn(C)c5ccccc45)c(=O)n(C[C@H]4CCCO4)c3n2)c1	112µM	0
NC1=NC2C(N=C(Br)N2[C@@H]2O[C@H]3COP(=O)(O)O[C@@H]3[C@@H]2O)C(=O)N1 (some centres undefined)	0	?
COC(=O)c1cc(CNC(=O)c2ccccc2OC)cc(NC(=O)c2ccccc2F)c1	0	0
COc1ccc2ccccc2c1CN1CCC2(CCC(CNC(=O)c3ccccc3)O2)CC1 (centres undefined)	0	0
COc1cccc(Cn2c(=O)c(-c3cn(C)c4ccccc34)nc3cnc(N4CCNCC4)nc32)c1	?	79.4µM
COc1ccc(C(=O)NCC2Cc3c(F)ccc(-c4nc(C)cnc4C)c3O2)cc1F (centres undefined)	0	?
Nc1ncnc2c1nc(Sc1ccc(Cl)cc1)n2[C@H]1OC2COP(=O)(O)O[C@@H]2C1O (some centres undefined)	0.178µM	0.501µM
CN(C)CC(C)(O)c1ccc2c(c1)CN(Cc1cn(C)c3ccccc13)CCO2 (centres undefined)	0	0
CC(C)CC1C(=O)N2CCCC2C2(O)O[C@@](NC(=O)C3C=C4c5cccc6[nH]c(Br)c(c56)CC4N(C)C3)(C(C)C)C(=O)N12 (some centres undefined)	?	0
CN(C)c1ccc(C(=C2C=CC(=[N+](C)C)C=C2)c2c(O)c(S(=O)(=O)[O-])cc3cc(S(=O)(=O)O)ccc23)cc1	0	56.2µM
CC(C)C[C@H](NC(=O)[C@@H](Cc1c[nH]c2ccccc12)NC(=O)[C@H](Cc1ccc(O)cc1)NC(=O)[C@H](CO)NC(=O)[C@H](Cc1c[nH]c2ccccc12)NC(=O)[C@H](Cc1cnc[nH]1)NC(=O)[C@@H]1CCC(=O)N1)C(=O)N[C@@H](CCCN=C(N)N)C(=O)N1CCC[C@@H]1C(=O)NCC(N)=O	0	0
CO[C@H]1[C@H](NC(=O)c2cccs2)c2ccccc2C12CCN(Cc1cccn1-c1ccccn1)CC2	0	0
CC(C)C[C@H]1C(=O)N2CCC[C@H]2[C@]2(O)O[C@](NC(=O)[C@@H]3C=C4c5cccc6[nH]c(Br)c(c56)C[C@H]4N(C)C3)(C(C)C)C(=O)N12	112µM!	0
Nc1ncnc2c1nc(Br)n2[C@@H]1O[C@H]2COP(=O)(O)O[C@@H]2[C@@H]1O	?	1.26µM
Cc1cccc(N(C)C(=S)Oc2ccc3ccccc3c2)c1	112µM!	0
Cc1cccc(N(C)C(=S)Oc2ccc3c(c2)CCC3)c1	0	0
O=c1c(O)cc(C2Oc3cc(O)cc(O)c3CC2O)cc2c(C3Oc4cc(O)cc(O)c4CC3O)cc(O)c(O)c12 (centres undefined)	0	20µM
O=C(O)[C@@H](O)[C@H](O)[C@H](O)[C@@H](O)C(=O)O (tested in a mixture with another compound)	0	0
Nc1ncnc2c1nc(Cl)n2C1OC(CO)C(O)C1O (centres undefined)	0	0
CC(C)c1c(C(=O)N(C)Cc2cccc3ncccc23)cnn1-c1nccc(-c2ccccc2F)n1	0	0
SMILES	EPAC1 ag val	EPAC2 antag
C[N@+]12CCCC[C@@H]1CCC(=C(c1cccs1)c1cccs1)C2	0	0
Oc1cc(O)c2c(c1)O[C@H](c1ccc(O)c(O)c1)[C@@H](O)C2	0	0
Cc1cc(C(=O)NCc2nnc3n2CCN(Cc2ccc4c(c2)Cc2ccccc2-4)CC3)c(C)o1	0	?
COc1cccc(Nc2ncc3nc(C)c(=O)n(C[C@H]4CCCO4)c3n2)c1	0	0
CC(NC(=O)c1cc(F)ccc1F)c1nnc2n1CCN(Cc1ccc(-c3ccccc3)cc1)CC2 (centres undefined)	0	0
Nc1ncnc2c1nc(Br)n2[C@H]1O[C@H]2COP(=O)(O)O[C@H]2[C@@H]1O	1.12µM	3.55µM
COc1cc(O)c(C(=O)/C=C/c2ccc(OC)c(O)c2)c(OC)c1	100µM	0
COc1ccc(/C=C/C(=O)c2cccs2)c(OC)c1	?	0
COc1cccc(Cn2c(=O)c(CCc3ccccc3)nc3cnc(N4CCN(C)CC4)nc32)c1	112µM	0
Nc1ncnc2c1nc(Br)n2C1CC(O)C(CO)O1 (centres undefined)	0	0
COc1cccc(Cn2c(=O)c(-c3cn(C)c4ccccc34)nc3cnc(N4CCOCC4)nc32)c1	0	0
